In PubChem BioAssay (NCATS):
Results filed as inconclusive are left out. Entries that show only a call come without a potency. Activity calls are given as the source filed them. Calls come from the whole dose curve; as a rule, active = well fitted curve in the direction sought with a large enough effect; inconclusive = small, poorly fitted or top-dose-only effect, or another doubt; inactive = no such curve, though single readings can be large; an effect the other way counts as inactive or inconclusive.

Assays:
[1] = target: Aldehyde dehydrogenase, mitochondrial (Homo sapiens) (UniProt P05091); test: qHTS for Inhibitors of the Aldehyde Dehydrogenase Family (ALDH2) Primary screen (AID 2061308); note: nearly all actives have a fitted effect of over 55% in size
[2] = target: Retinaldehyde dehydrogenase 3 (Homo sapiens) (UniProt P47895); test: qHTS for Inhibitors of the Aldehyde Dehydrogenase Family (ALDH1A3) Primary screen (AID 2061315)

| Structure (SMILES) | Potency [1] | Potency [2] |
| --- | --- | --- |
| S=P(c1ccccc1)(c1ccccc1)c1nc(CCCc2ccccc2)n2ccccc12 | inactive | inactive |
| Cn1nnnc1Sc1ncnc2n[nH]c(-c3cccc(S(C)(=O)=O)c3)c12 | inactive | inactive |
| COc1cccc(CNc2ncnc3ccc(-c4c(C)noc4C)cc23)c1 | inactive | inactive |
| CC(=O)c1ccc(-c2csc3ncnc(Sc4nnnn4C)c23)cc1 | inactive | inactive |
| N=c1c2c(ccn1CCc1ccccc1)Oc1ccc3ccccc3c1C2c1ccccc1 (stereo not given) | inactive | inactive |
| C=C[C@H]1C(O[C@@H]2O[C@H](CO)[C@@H](O)[C@H](O)[C@H]2O)OC=C2C(=O)N3CCc4c([nH]c5ccccc45)[C@H]3C[C@H]21 (stereo not given in full) | inactive | inactive |
| CC1CCC2C(C)(C)C(O)CCC2(C)C12Cc1c(O)cc3c(c1O2)C(N)=NC3 (stereo not given) | inactive | inactive |
| Cc1ccc(-c2ccc(=O)n(CC(=O)N(C)C(C)c3cccs3)n2)cc1 (stereo not given) | inactive | inactive |
| Cc1ccc(NS(=O)(=O)c2cc3c(cc2F)NC(=O)CC3)cc1Cl | inactive | inactive |
| Cc1cc2c(s1)c1cnn(Cc3ccc(Br)cc3)c(=O)c1n2C | inactive | inactive |
| O=C(OCC#CCSc1nnc(-c2cccc3ccccc23)o1)c1ccsc1 | inactive | inactive |
| COc1cccc(Cn2ncc3c4sc(C)cc4n(C)c3c2=O)c1 | inactive | inactive |
| CC(Nc1nc(-c2ccccc2C(F)(F)F)nc2ccccc12)c1ccc(-c2ccncc2)cc1 (stereo not given) | inactive | inactive |
| O=C(Cc1ccccc1)NC(c1ccco1)c1cc(Cl)c2cccnc2c1O (stereo not given) | inactive | inactive |
| CC(=O)/C=C/[C@H]1[C@](C)(O)[C@@H](O)[C@H](O)C2C(C)(C)CCC[C@@]21C (stereo not given in full) | inactive | inactive |
| O=C(O)c1ccc2c(c1)C(=O)N([C@H](Cc1ccc([N+](=O)[O-])cc1)C(=O)O)C2=O | inactive | inactive |
| O=C1c2ccccc2C(=O)N1c1cccc2cnccc12 | inactive | inactive |
| NC(=O)C1CCN(c2nc(-c3cccc(Cl)c3)cs2)CC1 | inactive | inactive |
| Cc1c([S+](=O)([O-])N2CCN([S+](=O)([O-])c3c(F)cccc3F)CC2)sc2ccc(Cl)cc12 | inactive | inactive |
| Cc1ccccc1OC1=NS(=O)(=O)c2ccccc21 | inactive | inactive |
| O=c1c2ccccc2nc2sc(Nc3ccc(Br)cc3)nn12 | inactive | inactive |
| COc1ccc(C2c3c(n(CCCc4ccccc4)cnc3=N)Oc3ccc4ccccc4c32)cc1OC (stereo not given) | inactive | inactive |

| Structure (SMILES) | Potency [1] | Potency [2] |
| --- | --- | --- |
| Cn1c2cc(CO)sc2c2cnn(Cc3ccccc3F)c(=O)c21 | inactive | inactive |
| COc1cc(O)c(C(CC(=O)N2CCC(c3ccccc3)CC2)c2ccc(OC)c(OC)c2)c(OC)c1 (stereo not given) | inactive | inactive |
| Cc1ccccc1C(=O)n1ccc2cc(-c3nc(NC(=O)Cc4ccc5c(c4)OCO5)sc3C)ccc21 | inactive | inactive |
| CCOC(=O)c1ccc(-c2ccc3ncnc(NCc4ncc[nH]4)c3c2)o1 | inactive | inactive |
| O=C(Nc1ncc(Cc2ccc(C(F)(F)F)cc2)s1)c1ccco1 | inactive | inactive |
| Fc1cccc(Nc2nc(-c3ccncc3)nc3ccccc23)c1 | inactive | inactive |
| O=S(=O)(c1ccc2c(c1)OCCO2)N1CCN(S(=O)(=O)c2cc(F)c(F)cc2F)CC1 | inactive | inactive |
| CS(=O)(=O)/C=C/c1nc(Nc2cc(F)cc(F)c2)c2ncn(CC(F)F)c2n1 | inactive | inactive |
| CC(=O)Nc1cccc([S+](=O)([O-])N2CCCN([S+](=O)([O-])c3cccc(NC(C)=O)c3)CC2)c1 | inactive | inactive |
| Cc1ccccc1C(=O)N1CCc2cc(-c3nc(NC(=O)c4ccc5c(c4)OCO5)sc3C)ccc21 | inactive | inactive |
| NC(=O)C1CCN(c2nc(-c3cccc(N)c3)cs2)CC1 | inactive | inactive |
| Cc1cc(C)nc(NC(=S)N2CCN(c3ccccn3)CC2)c1 | inactive | inactive |
| Cc1cc(C)nc(NC(=S)N2CCN(c3ccccc3C#N)CC2)c1 | inactive | inactive |
| CC(C)N1CCc2c(sc(NC(=O)C3CCCC3)c2-c2nc3ccccc3s2)C1 | inactive | inactive |
| CN1CCN(C(=O)[C@H](Cc2ccc(O[S+](=O)([O-])c3cccc4cnccc34)cc2)N[S+](=O)([O-])c2cccc3cnccc23)CC1 | inactive | inactive |
| O=S(=O)(c1cccc(Cl)c1)N1CCN(S(=O)(=O)c2ccc3c(c2)OCCO3)CC1 | inactive | inactive |
| Cc1ccc(OC2=NS(=O)(=O)c3ccccc32)cc1 | inactive | inactive |
| Cc1cc2c(s1)c1cnn(Cc3ccc(C(=O)O)cc3)c(=O)c1n2C | inactive | inactive |
| CC(=O)NC(c1cc(Cl)c2cccnc2c1O)C1CC1 (stereo not given) | inactive | inactive |
| CCCn1c(-c2ccc(F)cc2)nc2c(NC(C)CN(C)C)nc(C)nc21 (stereo not given) | inactive | inactive |
| CC(C)(C)OC(=O)NCC(=O)NNC(=O)C(C(=O)OCc1ccccc1)c1ccccc1 (stereo not given) | inactive | inactive |
| Cc1cccc(C)c1SC1=NS(=O)(=O)c2ccccc21 | inactive | inactive |

| Structure (SMILES) | Potency [1] | Potency [2] |
| --- | --- | --- |
| COc1ccc(C2=Nn3c(nnc3-c3ccccc3F)SC2)cc1OCC1CC1 | inactive | inactive |
| COc1cccc(OC)c1C1=Nn2c(nnc2-c2ccccc2O)SC1 | inactive | inactive |
| NC(=O)C1CCN(c2nc(-c3cccc(C(F)(F)F)c3)cs2)CC1 | inactive | inactive |
| CC(=O)Nc1sc2c(c1-c1cncnc1)CCNC2 | inactive | inactive |
| Cc1cc2c(s1)c1cnn(Cc3cccc(Cl)c3)c(=O)c1n2C | inactive | inactive |
| CC(C)n1cc(-c2ccc(Oc3ccccc3)cc2)c2c(N)ncnc21 | inactive | inactive |
| COc1ccc(NC(=O)C(OC(=O)CNC(=O)c2ccccc2)c2ccccc2)cc1Cl (stereo not given) | inactive | inactive |
| CC1=C(C(=O)Nc2ccccc2Cl)C(c2ccccc2Br)N=C(Nc2nc3ccccc3o2)N1 (stereo not given) | inactive | inactive |
| N#Cc1ccc(-c2csc(N3CCC(C(N)=O)CC3)n2)cc1 | inactive | inactive |
| Oc1cccc2cc(CNc3ccccc3F)cnc12 | inactive | inactive |
| Clc1ccccc1-c1ccc2ncnc(NCc3cccnc3)c2c1 | inactive | inactive |
| Cc1cccc(C(=O)NCC(=O)OC(C(=O)Nc2cc(C(F)(F)F)ccc2Cl)c2ccccc2)c1 (stereo not given) | inactive | inactive |
| NC(=O)C1CCN(c2nc(-c3cccnc3)cs2)CC1 | inactive | inactive |
| COc1cccc(-c2ccc3ncnc(NCc4cccs4)c3c2)c1 | inactive | inactive |
| Cc1cc(C)nc(NC(=S)N2CCN(c3ccc(C(F)(F)F)cn3)CC2)c1 | inactive | inactive |
| O=C(OCC#CCSc1nnc(-c2cccc3ccccc23)o1)c1ccc(F)nc1 | inactive | inactive |
| c1cncc(-c2ccc(CNc3nc(N4CCCC4)nc4ccccc34)cc2)c1 | inactive | inactive |
| Cc1ccc(-n2cnc3cc(C(=O)N4CCCCC4)ccc32)cc1 | inactive | inactive |
| Cc1cc(C)n2ncc(C(=O)Nc3cccc(C#N)c3)c2n1 | inactive | inactive |
| COC(=O)C1=C(C)NC(COC(N)=O)=C(C(=O)OC(C)C)C1c1cccc(Cl)c1Cl (stereo not given) | inactive | inactive |
| CC/C=C/CC1=C(CCCCC(CCC(=O)O)OC(C)=O)CCC1=O (stereo not given) | inactive | inactive |
| CN(CC1CCCO1)c1ncnc2ccc(-c3ccc4c(c3)OCO4)cc12 (stereo not given) | inactive | inactive |

| Structure (SMILES) | Potency [1] | Potency [2] |
| --- | --- | --- |
| Cc1ccc(NC(=O)c2ccncc2NS(=O)(=O)c2ccc(C)cc2)cc1 | inactive | inactive |
| CCOc1ccc(CCNC(=O)c2cc3sccc3n2Cc2ccccc2)c(F)c1OCC | inactive | inactive |
| Cc1cc(C)nc(NC(=S)N2CCN(c3ccc4ncccc4c3[N+](=O)[O-])CC2)c1 | inactive | inactive |
| O=C(Cc1ccc2ccccc2c1)Nc1nnc(-c2ccncc2)s1 | inactive | inactive |
| O=[N+]([O-])c1cccc(S(=O)(=O)N2CCN(S(=O)(=O)c3ccc4c(c3)OCCO4)CC2)c1 | inactive | inactive |
| O=C(Nc1ccc(Oc2ccccc2)cc1)Nc1nnc(-c2ccncc2)s1 | inactive | inactive |
| S=C(NCCCNc1ccc(Br)cn1)NCCCc1cnc[nH]1 | inactive | inactive |
| O=C(CN1C(=O)N/C(=C\c2cccn2-c2cccc(C(=O)O)c2)C1=O)Nc1cccc(F)c1 | inactive | inactive |
| COc1cccc(C2c3c(ncn(-c4ccc(Br)cc4)c3=N)Oc3ccc4ccccc4c32)c1 (stereo not given) | inactive | inactive |
| CC1CCC2(C(=O)OC3OC(COC4OC(CO)C(O)C(O)C4O)C(O)C(O)C3O)CCC3(C)C(=CCC4C5(C)CCC(O)C(C)(C(=O)O)C5CCC43C)C2C1(C)O (stereo not given) | inactive | inactive |
| N#Cc1ccccc1CCc1nc2ncc(Br)cc2[nH]1 | inactive | inactive |
| O=S(=O)(c1ccc2c(c1)OCCO2)N1CCN(S(=O)(=O)c2cccc[n+]2[O-])CC1 | inactive | inactive |
| NC(=O)C1CCN(c2nccc(-c3ccc(Br)cc3)n2)CC1 | inactive | inactive |
| CCCN(CCC)C(=O)C(CCC(=O)OCCCN1CCN(CCOC(=O)Cc2c(C)n(C(=O)c3ccc(Cl)cc3)c3ccc(OC)cc23)CC1)NC(=O)c1ccccc1 (stereo not given) | inactive | inactive |
| CNc1oc(-c2ccc3cnccc3c2)nc1C#N | inactive | inactive |
| Cc1ccc(CNc2nc(-c3ccccc3C(F)(F)F)nc3ccccc23)s1 | inactive | inactive |
| N#Cc1ccc(NC(=O)Nc2nnc(-c3ccncc3)s2)c(Cl)c1 | inactive | inactive |
| CCOC(=O)C1CCN(C(=O)C2(NC(=O)Nc3ccccc3Cl)CCCCC2)CC1 | inactive | inactive |
| Cc1cc(N[S+](=O)([O-])c2ccc(NC(=O)Cc3ccc(Cl)nc3)cc2)no1 | inactive | inactive |
